This is a sample that favours compounds with a hit; in the whole collection about 3.7% have one here.
UGM FP inh: M. tuberculosis UGM enzyme inhibitors, primary screen, biochemical, fluorescence polarization, single point. UDP-galactopyranose mutase (Mycobacterium tuberculosis (strain ATCC 25618 / H37Rv)), …. AID 504406, 2011. hit rate 0.06% among 320,000. purified UGM, fluorescence polarization probe displacement. inhibition, % at 10 µM; in the data active = inhibition above about 10%, passing the limit was not always enough; inconclusive = no clear call, values can overlap the other calls
Target sequence (P9WIQ1 whole entry, looked up): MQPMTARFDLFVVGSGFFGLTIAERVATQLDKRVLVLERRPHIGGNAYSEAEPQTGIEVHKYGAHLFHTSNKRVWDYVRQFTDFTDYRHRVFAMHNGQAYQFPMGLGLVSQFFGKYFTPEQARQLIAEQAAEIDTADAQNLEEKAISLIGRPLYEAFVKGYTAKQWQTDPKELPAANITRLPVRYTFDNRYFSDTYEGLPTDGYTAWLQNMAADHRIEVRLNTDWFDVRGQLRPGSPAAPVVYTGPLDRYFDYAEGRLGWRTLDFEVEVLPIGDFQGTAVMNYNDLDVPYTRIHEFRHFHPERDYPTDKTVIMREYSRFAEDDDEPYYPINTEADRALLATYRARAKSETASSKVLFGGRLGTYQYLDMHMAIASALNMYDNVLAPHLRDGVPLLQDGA
Mtb bLac sens: beta-lactam sensitization of Mtb H37Rv, H37Rv | M. tuberculosis H37Rv growth with meropenem, percent inhibition | inhibition, % at 25 µM | hit rate 0.27% among 330,000 | AID 434955, 2010; call rule not given here;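 note: growth measured after seven days incubation then overnight dye step; 0% = bacteria only wells and 100% = bacteria with antibiotic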
FadD28 binding: inhibitors of FadD28 bisubstrate probe binding, primary screen, biochemical, fluorescence polarization, single point; Mycobacterium tuberculosis FadD28 fatty-acid-AMP ligase; inhibition, % at 12.5 µM; hit rate 0.22% among 360,000; in the data active = inhibition above about 8.5%, passing the limit was not always enough; inconclusive = no clear call, values can overlap the other calls
GDH-TPI counter: GDH-TPI coupling enzyme inhibitors, primary screen, artefact control for M. tuberculosis FBA inhibitor project, biochemical, absorbance, full deck. GDH-TPI coupled enzyme counterscreen, NADH absorbance. inhibition, % at 4.8 µM. hit rate 1.2% among 360,000; in the data active = inhibition above about 30%;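 note: 0% = DMSO wells and 100% = wells lacking the enzyme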
Mtb FBA inh: Mtb FBA enzyme inhibitors, primary screen, biochemical, fluorescence, strain H37Rv. Fructose-bisphosphate aldolase (Mycobacterium tuberculosis (strain ATCC 25618 / H37Rv)), …. purified M. tuberculosis FBA, fluorescence read-out. inhibition, % at 1 µM. hit rate 2.3% among 360,000. AID 588726, 2011; in the data active = inhibition above about 27%;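 note: 0% = vehicle and 100% = reference inhibitor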
Rv3671c protease: Rv3671c serine protease inhibitors, primary screen, biochemical, fluorescence polarization, M. tuberculosis H37Rv; P9WHR9; inhibition, % at 5.96 µM; hit rate 0.048% among 320,000; AID 2606, 2010; in the data active = inhibition above about 38%;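 note: extracellular domain of Rv3671c used as enzyme; 0% = enzyme with DMSO and 100% = no enzyme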
* = called active by the depositor; ? = inconclusive; · = no result shown; + = active, no number.

SMILES	UGM FP inh	Mtb bLac sens	FadD28 binding	GDH-TPI counter	Mtb FBA inh	Rv3671c protease
CC(=O)Nc1ccc2oc(-c3ccccc3)nc2c1	0	-6	-2	-1	173*	-6
CCNC(=O)N(C)c1c(CC)nc2ccc(C(=O)N3CCN(C(C)=O)CC3)cn12	·	·	-2	0	-5	·
CN(C)c1ccc(/C=N/NC(=O)CNC(=O)c2ccncc2)cc1	0	1	-2	33*	5	4
OC(c1ccc2c(c1)OCO2)c1ncc(-c2cccc(C(F)(F)F)c2)[nH]1 (configuration not stated)	·	·	-1	6	0	·
Cc1ccc(C)c(S(=O)(=O)N2CCN(C(=O)CCC(=O)NCc3ccc(Cl)cc3Cl)CC2)c1	·	·	-3	6	-1	·
CCc1c(C)c2cc(Cl)c(O)c(CN3CCCCC3)c2oc1=O	1	11	-4	2	+	1
COc1cc(C(C)=O)ccc1OCC(=O)N1CCCC1c1ccc2c(c1)OCCCO2 (configuration not stated)	·	·	-4	-8	-1	·
O=C1c2ccccc2C(=O)N1C1C=CC=CC=C1	·	·	-2	-2	1	·
CC(/C=N/NC(=O)c1nnn(-c2nonc2N)c1CN(C)C)=C\c1ccco1	-1	-2	0	35*	2	-2
Cn1cc(/C=N/NC(=O)c2ccccc2O)c2ccccc21	1	23	3	59*	2	6
CCOc1ccccc1C1C2=C(COC2=O)Nc2cc3c(cc21)OCO3 (configuration not stated)	0	1	1	2	11	7
CC(C)(C)c1nnc(N/N=C/c2cc(Br)ccc2O)n(N)c1=O	0	5	-3	33*	-1	6
COCC(=O)Nc1cc(C)cn(Cc2cccc(C(F)(F)F)c2)c1=O	2	-5	0	8	-1	-3
CCCN(CCC)c1nc2ccccc2nc1C(C#N)C(=O)OCCOC (configuration not stated)	·	-4	-4	7	-5	-13
Cc1c(C(=O)N2CCC(C)CC2)sc2ncnc(N(C)c3ccccc3)c12	-5	-4	0	35*	0	1
CC1=C(C(=O)N(C)C)CC(CC(=O)NC2CCCCC2)C(=O)N1CCC1=CCCCC1 (configuration not stated)	·	·	-3	-2	-2	·
O=C(N/N=C/C=N/NC(=O)c1ccco1)c1ccco1	1	-4	0	54*	-1	4
COc1ccc(/C=C/C(=O)Nc2ccc(S(=O)(=O)Nc3onc(C)c3C)cc2)cc1OC	-2	-2	-2	37*	0	0
COc1ccc2cc(S(=O)(=O)N3CCCC(C)C3)ccc2c1 (configuration not stated)	-2	0	-3	11	0	-1
CN1C(=O)c2ccc(C(=O)NCc3ccc4c(c3)OCO4)cc2C1=O	-2	0	-1	3	3	-2
CC(/C=N/NC(=O)Cn1cnc2c1c(=O)n(C)c(=O)n2C)=C\c1ccco1	1	-1	0	41*	1	1
Cc1c(-c2c(C#N)c(N)nc3c2CCCCCC3)cnn1C	-2	-15	-1	15	+	2
CCCN1CCN(C(=O)c2cc3c(s2)-c2ccccc2OC3)CC1	1	?	-1	33*	186*	-6
C[C@@H]1CN([C@@H](C)CO)C(=O)c2cc(NC(=O)CCN3CCOCC3)ccc2O[C@@H]1CN(C)C(=O)Nc1ccccc1	4	-5	-2	5	1	-2
CCNC(=O)C1(C)CCN(C(=O)c2cccc(OC(C)=O)c2C)C1 (configuration not stated)	·	·	-2	7	-3	·
SMILES	UGM FP inh	Mtb bLac sens	FadD28 binding	GDH-TPI counter	Mtb FBA inh	Rv3671c protease
Cc1ccc(-c2nnc(Nc3ccc(CC(N)=O)cc3)c3ccccc23)cc1S(=O)(=O)NCC1CCCO1 (configuration not stated)	-1	-6	-1	32*	4	10
CCOC(=O)CSc1ccc2ccccc2n1	-1	19	0	2	4	1
COc1cc(OC)cc(-c2c(-c3ccc(F)cc3)c3cc(-c4ccc(OC)nc4)ccc3n2C)c1	0	-11	-1	4	5	-4
O=C(NC1CC1)c1cccc(-c2cncc3nccn23)c1	·	·	-4	16	185*	·
Nc1ccc2c3c(cccc13)C(=O)N(c1ccccc1)C2=O	·	·	-3	-7	-11	·
O=C(O)c1ccccc1NS(=O)(=O)c1ccc(NN=Cc2ccccc2F)c([N+](=O)[O-])c1	2	-3	5	32*	-1	7
CC12CCCC(=O)C1CCC(=Cc1ccco1)C2=O (configuration not stated)	·	·	0	32*	-3	·
O=C(N/N=C/c1c(O)ccc2ccccc12)c1cccnc1	-1	6	-5	6	-6	18
COc1ccc(-c2noc3c2-c2nc(-c4c(F)cccc4F)sc2CC3)cc1	1	15	0	6	-1	-2
COc1cc(C=NCc2ccccc2)ccc1O	·	·	-1	42*	-2	·
Cc1ccc(S(=O)(=O)c2cc3ccc(O)cc3oc2=O)cc1C	7	-2	1	0	+	4
CCSc1ccc(C(=O)NCC(=O)O)cc1	-1	8	-2	-3	-1	-2
O=C1NC(=O)C(Nc2cccc3ccccc23)S1 (configuration not stated)	1	-10	0	36*	7	0
CCOC(=O)C(C#N)=CN1CCN(C(=O)CCCl)c2ccccc21	·	·	-4	19	-4	·
COc1ccccc1-c1noc2c1C(=O)NCC2	·	·	-2	-1	2	·
N#Cc1c(-c2ccco2)cc(-c2ccc(F)cc2)nc1N	-1	3	-10	16	154*	-11
COc1ccc(C2CC(=O)c3c(O)cc(O)cc3O2)c(CC=C(C)C)c1OC (configuration not stated)	4	0	-9	12	0	-11
Cc1c(Cc2ccccc2)c(=O)oc2cc(OCC(=O)N3CCC(C(=O)O)CC3)ccc12	-1	-5	-4	32*	148*	2
CCN(N=O)c1ccc(C=C2C=Cc3ccccc32)cc1	·	·	-4	-2	-4	·
CN(C(=O)CSc1nc2ccc([N+](=O)[O-])cc2s1)C1CCS(=O)(=O)C1 (configuration not stated)	6	-5	-3	34*	0	3
COc1cc2c(cc1OC)CN(S(=O)(=O)/C=C/c1ccccc1)CC2	2	4	-2	-3	1	-1
Cc1ccnc(NC(=O)c2cccc(NC(=O)CC3SC(N4CCCCC4)=NC3=O)c2)c1 (configuration not stated)	0	3	-1	4	0	-13
COc1cc(/C=N/NC(=O)c2ccc3nc[nH]c3c2)ccc1O	-1	5	-2	59*	0	-5
CN(C(=O)c1cccc(NC(=O)Cc2cccc(NC(=O)C3CCN(C(=O)CCc4ccccc4)CC3)c2)c1)C1CC1	·	·	-4	-4	-1	·
COc1ccc(F)cc1-c1cc(C(=O)NCc2cc(C(F)(F)F)cc(C(F)(F)F)c2)[nH]n1	·	·	-3	13	-4	·
